This is part of a sample that, as a whole, favours compounds with a hit. Of some 79,000 tested, about 15% had one in any assay. Activity calls are given as the source filed them. Rule as the data show it: active = growth inhibition above about 70%; inactive = the rest.
What was measured:
[1] = NCI Yeast Anticancer Drug Screen. Data for the rad50 strain (AID 155);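 also: 0% = growth of vehicle-only cultures of the same strain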; conditions: S. cerevisiae rad50 strain growth inhibition, active compounds read high
In short: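 A DNA repair-deficient yeast mutant serves as the test organism; compound-induced growth inhibition is calculated against vehicle-treated cells.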

[2] = NCI Yeast Anticancer Drug Screen. Data for the mec2-1 strain (AID 157); conditions: S. cerevisiae mec2-1 strain, active compounds read high
In short: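 Strain: mec2-1 (DNA repair/cell cycle alteration). Compound exposure, then growth measured; inhibition expressed relative to vehicle.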

[3] = NCI Yeast Anticancer Drug Screen. Data for the sgs1 mgt1 strain (AID 161);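 also: 0% = growth of cultures given vehicle only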; conditions: S. cerevisiae sgs1 mgt1 strain, active compounds read high
In short: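 Test agents were incubated with a DNA-repair-mutant yeast strain. Growth was then read and compared against vehicle-treated controls.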

[4] = NCI Yeast Anticancer Drug Screen. Data for the cln2 rad14 strain (AID 165);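 also: 0% = growth equal to vehicle treated cultures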; conditions: S. cerevisiae cln2 rad14 strain, active compounds read high
In short: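 Compounds are applied to the cln2 rad14 yeast strain, and growth is then compared with that of vehicle-treated cultures to give inhibition.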

[5] = NCI Yeast Anticancer Drug Screen. Data for the bub3 strain (AID 167); conditions: S. cerevisiae bub3 mutant strain, active compounds read high
In short: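 Inhibition values come from growth of compound-treated mutant yeast normalised to vehicle-treated controls.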

[6] = NCI Yeast Anticancer Drug Screen. Data for the mlh1 rad18 strain (AID 175); conditions: S. cerevisiae mlh1 rad18 strain growth inhibition, active compounds read high
In short: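 Read-out is yeast growth inhibition, calculated against vehicle-only controls. The compound was applied to a strain engineered with DNA damage repair alterations.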

[7] = at 5.0 µM (retest, dose inferred, filed as 0.5)
[8] = at 50.0 µM (retest, dose inferred, filed as 5.0)

Measured: growth inhibition

O=C1CSC(c2c[nH]c3ccccc23)N1c1cccc(Cl)c1 (stereo not drawn)
inactive: [1]; [7] 10% | [2]; [7] 8% | [3]; [7] 16% | [4]; [7] 6% | [5]; [7] 16%
active: [1]; [8] 93% | [1]; at 50.0 µM 85.8% | [2]; [8] 97% | [2]; at 50.0 µM 87.7% | [3]; [8] 87% | [3]; at 50.0 µM 87.3% | [4]; [8] 95% | [4]; at 50.0 µM 87% | [5]; [8] 97% | [5]; at 50.0 µM 88.5%

CC(=O)C1(O)C(Br)CC2C3CC=C4CC(O)CCC4(C)C3CCC21C (stereo not drawn)
active: [1]; [8] 98% | [1]; at 50.0 µM 90.3% | [2]; [8] 99% | [2]; at 50.0 µM 79.5% | [3]; [8] 98% | [3]; at 50.0 µM 86.4% | [4]; [8] 98% | [4]; at 50.0 µM 87.9% | [5]; [8] 98% | [5]; at 50.0 µM 85% | [6]; [8] 98% | [6]; at 50.0 µM 83.8%
inactive: [1]; [7] 43% | [2]; [7] 37% | [3]; [7] 46% | [4]; [7] 37% | [5]; [7] 49% | [6]; [7] 53%

C/C=C/CSc1cc(NC(=S)c2ccsc2C)ccc1Cl
active: [1]; [8] 83% | [1]; at 50.0 µM 88.2% | [2]; [8] 82% | [2]; at 50.0 µM 85.8% | [3]; [8] 88% | [3]; at 50.0 µM 91.2% | [4]; [8] 80% | [4]; at 50.0 µM 84.3% | [5]; [8] 88% | [5]; at 50.0 µM 88.6%
inactive: [1]; [7] -6% | [2]; [7] -1% | [3]; [7] 43% | [4]; [7] -19% | [5]; [7] -2%

C=CCc1ccc2c(C)cc[n+](C)c2c1O
active: [1]; [8] 99% | [1]; at 50.0 µM 100% | [2]; [8] 99% | [2]; at 50.0 µM 99.2% | [3]; [8] 99% | [3]; at 50.0 µM 99% | [4]; [8] 99% | [4]; at 50.0 µM 99.5% | [5]; [8] 99% | [5]; at 50.0 µM 99.1% | [6]; [8] 99% | [6]; at 50.0 µM 98.8%
inactive: [1]; [7] 12% | [2]; [7] 19% | [3]; [7] 21% | [4]; [7] -17% | [5]; [7] 1% | [6]; [7] 23%

CC(=O)O/N=C1/CCC2C3CC=C4CC(OC(C)=O)CCC4(C)C3CCC12C (stereo not drawn)
active: [2]; [8] 93% | [2]; at 50.0 µM 71.5% | [3]; [8] 89% | [3]; at 50.0 µM 89.9% | [4]; [8] 87% | [4]; at 50.0 µM 85% | [5]; [8] 74% | [6]; [8] 93% | [6]; at 50.0 µM 77.1%
inactive: [1]; [7] 0% | [1]; [8] 69% | [1]; at 50.0 µM 68.8% | [2]; [7] 16% | [3]; [7] 8% | [4]; [7] -1% | [5]; [7] -7% | [5]; at 50.0 µM 41.5% | [6]; [7] 34%

COc1ccc(CN2CCCN(Cc3ccc(OC)cc3OC)C2c2cc(Br)ccc2O)c(OC)c1
active: [1]; [8] 98% | [1]; at 50.0 µM 99% | [2]; [8] 100% | [2]; at 50.0 µM 95.2% | [3]; [8] 99% | [3]; at 50.0 µM 99.2% | [4]; [8] 94% | [5]; [8] 98% | [6]; [8] 99% | [6]; at 50.0 µM 98.7%
inactive: [1]; [7] 31% | [2]; [7] 18% | [3]; [7] 27% | [4]; [7] 12% | [4]; at 50.0 µM 57.2% | [5]; [7] 15% | [5]; at 50.0 µM 27.9% | [6]; [7] 63%

COc1cc2c(cc1OC)C(N(C)C)C(c1ccccc1)=C2Cl (stereo not drawn)
inactive: [1]; [7] 0% | [2]; [7] -28% | [3]; [7] 1% | [4]; [7] 14% | [5]; [7] 25% | [6]; [7] 7%
active: [1]; [8] 96% | [1]; at 50.0 µM 91.2% | [2]; [8] 99% | [2]; at 50.0 µM 93.5% | [3]; [8] 96% | [3]; at 50.0 µM 92.2% | [4]; [8] 98% | [4]; at 50.0 µM 91.5% | [5]; [8] 98% | [5]; at 50.0 µM 90.8% | [6]; [8] 99% | [6]; at 50.0 µM 90.4%

CCCCCCCCCCCCCCCC[NH][Ge]([NH]CCCCCCCCCCCCCCCC)([NH]CCCCCCCCCCCCCCCC)[NH]CCCCCCCCCCCCCCCC
active: [1]; [7] 98% | [1]; [8] 96% | [1]; at 50.0 µM 87.4% | [2]; [7] 99% | [2]; [8] 97% | [2]; at 50.0 µM 91.5% | [3]; [7] 99% | [3]; [8] 96% | [3]; at 50.0 µM 90.2% | [4]; [7] 99% | [4]; [8] 96% | [4]; at 50.0 µM 89.2% | [5]; [7] 99% | [5]; [8] 97% | [5]; at 50.0 µM 87.2%

Clc1ccc(/C=N/Nc2c3ccccc3nc3ccccc23)c(Cl)c1
active: [1]; [8] 84% | [1]; at 50.0 µM 86.4% | [2]; [8] 87% | [3]; [8] 83% | [3]; at 50.0 µM 87.8% | [5]; [8] 92% | [6]; [8] 87% | [6]; at 50.0 µM 85.4%
inactive: [1]; [7] -6% | [2]; [7] -11% | [2]; at 50.0 µM 46% | [3]; [7] -5% | [4]; [7] -47% | [4]; [8] 64% | [4]; at 50.0 µM 28.5% | [5]; [7] -12% | [5]; at 50.0 µM 60.4% | [6]; [7] 0%

Reference: PubChem BioAssay (NCI)
